Assay results taken from PubChem BioAssay (NCI).
Compounds without any hit were thinned out: in the full panel of roughly 79,000, 15% have a hit. Activity calls are given as the source filed them. Cut-off read from the data, not from the text of the source: active = growth inhibition above about 70%; inactive = the rest.

Tests used:
[1] = NCI Yeast Anticancer Drug Screen. Data for the rad52 strain (AID 147);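 note: 0% = growth of vehicle-treated control cultures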; details: S. cerevisiae rad52 mutant growth inhibition, stronger effect = higher value
Method in brief: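 Measured: yeast growth inhibition. System: strain with a defined DNA damage repair alteration. Reference: vehicle-treated control cultures.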

[2] = NCI Yeast Anticancer Drug Screen. Data for the wt1 strain (AID 149);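 note: 0% = growth of vehicle-treated wt1 cultures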; details: S. cerevisiae wt1 strain (SPY 50644) growth inhibition, stronger effect = higher value
Method in brief: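 wt1 strain grown with compound or vehicle; inhibition taken from the growth difference.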

[3] = NCI Yeast Anticancer Drug Screen. Data for the rad50EPP+ strain (AID 151);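 note: 0% = growth of vehicle-treated control cultures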; details: S. cerevisiae rad50 mutant strain, stronger effect = higher value
Method in brief: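 One strain with a rad50 alteration (rad50EPP+) was compound-treated, its growth then compared to that of vehicle controls.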

[4] = NCI Yeast Anticancer Drug Screen. Data for the mgt1 strain (AID 153); details: S. cerevisiae mgt1 mutant growth inhibition, stronger effect = higher value
Method in brief: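 After exposure of the mgt1 yeast mutant to compound, growth was measured and reported as inhibition compared with vehicle controls.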

[5] = NCI Yeast Anticancer Drug Screen. Data for the rad50 strain (AID 155);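 note: 0% = growth of vehicle-only cultures of the same strain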; details: S. cerevisiae rad50 strain growth inhibition, stronger effect = higher value
Method in brief: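 DNA repair mutant yeast, compound exposure, growth read-out; inhibition is taken relative to vehicle.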

[6] = NCI Yeast Anticancer Drug Screen. Data for the mec2-1 strain (AID 157); details: S. cerevisiae mec2-1 strain, stronger effect = higher value
Method in brief: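 Test agents were screened against the mec2-1 yeast strain, with defined DNA repair or cell cycle alteration. Growth was scored as inhibition against vehicle-only controls.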

[7] = NCI Yeast Anticancer Drug Screen. Data for the rad14 strain (AID 159);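 note: 0% = growth of vehicle-treated control cultures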; details: S. cerevisiae rad14 strain growth inhibition, stronger effect = higher value
Method in brief: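 DNA repair-defective yeast, compound-exposed; % growth inhibition derived by comparison with vehicle-treated controls.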

[8] = NCI Yeast Anticancer Drug Screen. Data for the sgs1 mgt1 strain (AID 161);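 note: 0% = growth of cultures given vehicle only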; details: S. cerevisiae sgs1 mgt1 strain, stronger effect = higher value
Method in brief: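 Mutant yeast exposed to compound; growth scored against vehicle-only wells.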

[9] = NCI Yeast Anticancer Drug Screen. Data for the cln2 rad14 strain (AID 165);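 note: 0% = growth equal to vehicle treated cultures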; details: S. cerevisiae cln2 rad14 strain, stronger effect = higher value
Method in brief: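 Growth of compound-exposed yeast (cln2 rad14 genotype) measured and expressed as inhibition relative to vehicle.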

[10] = NCI Yeast Anticancer Drug Screen. Data for the bub3 strain (AID 167); details: S. cerevisiae bub3 mutant strain, stronger effect = higher value
Method in brief: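 In this screen, a yeast mutant lacking normal mitotic checkpoint function is challenged with compound. Relative growth versus vehicle gives the inhibition value.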

[11] = NCI Yeast Anticancer Drug Screen. Data for the wt2 strain (AID 169);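 note: 0% = growth of vehicle-treated yeast cultures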; details: S. cerevisiae wt2 strain growth inhibition, stronger effect = higher value
Method in brief: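 Genetically defined yeast strains from a DNA-repair/cell-cycle panel were used. Compound-exposed yeast growth was measured, and the inhibition was calculated relative to vehicle treatment.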

[12] = NCI Yeast Anticancer Drug Screen. Data for the mlh1 strain (AID 171);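 note: 0% = growth of vehicle-treated control cultures of the same strain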; details: S. cerevisiae mlh1 strain growth inhibition, stronger effect = higher value
Method in brief: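 Here the genetically defined yeast mutant is grown with each compound, and the extent to which its growth falls below that of vehicle-exposed cells is reported.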

[13] = NCI Yeast Anticancer Drug Screen. Data for the sgs1 strain (AID 173);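 note: 0% = growth of vehicle-only control cultures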; details: S. cerevisiae sgs1 mutant, stronger effect = higher value
Method in brief: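 Relative growth inhibition, referenced to vehicle, was determined in a yeast strain with a defined alteration affecting DNA damage repair or cell cycle control after compound exposure.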

[14] = NCI Yeast Anticancer Drug Screen. Data for the mlh1 rad18 strain (AID 175); details: S. cerevisiae mlh1 rad18 strain growth inhibition, stronger effect = higher value
Method in brief: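 In this whole-cell yeast screen, a strain with altered DNA damage repair is challenged with compound, and its growth is measured against matched vehicle-treated controls.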

[15] = NCI Yeast Anticancer Drug Screen. Data for the rad18 strain (AID 177); details: S. cerevisiae rad18 mutant growth inhibition, stronger effect = higher value
Method in brief: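 Screen uses a yeast strain with a defined lesion in DNA damage repair; compound effect is read as loss of growth compared to untreated vehicle cultures.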

[16] = at 5.0 µM (retest, dose inferred, filed as 0.5)
[17] = at 50.0 µM (retest, dose inferred, filed as 5.0)

Measured: growth inhibition

CN(C)CCOc1ccc2c(c1)C/C(=C/c1ncc([N+](=O)[O-])n1C)C2=O
active: [1]; at 3.7 µM 70% | [1]; at 11.0 µM 83% | [1]; at 33.0 µM 91% | [1]; at 100.0 µM 90% | [5]; at 33.0 µM 83% | [5]; [17] 75% | [5]; at 50.0 µM 74.3% | [5]; at 100.0 µM 91% | [6]; at 33.0 µM 88% | [6]; [17] 95% | [6]; at 50.0 µM 89.2% | [6]; at 100.0 µM 90% | [7]; at 11.0 µM 81% | [7]; at 33.0 µM 95% | [7]; at 100.0 µM 97% | [8]; [17] 82% | [8]; at 50.0 µM 83.1% | [9]; [17] 74% | [9]; at 50.0 µM 77.9% | [10]; at 50.0 µM 72.9% | [13]; at 33.0 µM 70% | [13]; at 100.0 µM 81% | [14]; [17] 82% | [14]; at 50.0 µM 89.3% | [15]; at 1.2 µM 83% | [15]; at 3.7 µM 90% | [15]; at 11.0 µM 91% | [15]; at 33.0 µM 94% | [15]; at 100.0 µM 92%
inactive: [1]; at 1.2 µM 50% | [2]; at 1.2 µM 28% | [2]; at 3.7 µM 5% | [2]; at 11.0 µM 20% | [2]; at 33.0 µM 21% | [2]; at 100.0 µM 39% | [3]; at 1.2 µM 22% | [3]; at 3.7 µM 6% | [3]; at 11.0 µM 10% | [3]; at 33.0 µM 35% | [3]; at 100.0 µM 59% | [4]; at 1.2 µM 31% | [4]; at 3.7 µM 36% | [4]; at 11.0 µM 29% | [4]; at 33.0 µM 36% | [4]; at 100.0 µM 62% | [5]; at 1.2 µM 40% | [5]; at 3.7 µM 47% | [5]; [16] 33% | [5]; at 11.0 µM 64% | [6]; at 1.2 µM 31% | [6]; at 3.7 µM 30% | [6]; [16] 30% | [6]; at 11.0 µM 53% | [7]; at 1.2 µM 33% | [7]; at 3.7 µM 51% | [8]; [16] 47% | [9]; [16] 13% | [10]; at 1.2 µM 3% | [10]; at 3.7 µM 10% | [10]; [16] 6% | [10]; at 11.0 µM 10% | [10]; at 33.0 µM 20% | [10]; [17] 6% | [10]; at 100.0 µM 59% | [11]; at 1.2 µM -40% | [11]; at 3.7 µM -23% | [11]; at 11.0 µM -30% | [11]; at 33.0 µM -22% | [11]; at 100.0 µM 25% | [12]; at 1.2 µM 31% | [12]; at 3.7 µM 36% | [12]; at 11.0 µM 29% | [12]; at 33.0 µM 36% | [12]; at 100.0 µM 62% | [13]; at 1.2 µM 29% | [13]; at 3.7 µM 52% | [13]; at 11.0 µM 65% | [14]; [16] 53%
